We go through 40 compounds from ChEMBL document CHEMBL4888484, “Replenishing the malaria drug discovery pipeline: Screening and hit evaluation of the MMV Hit Generation Library 1 (HGL1) against asexual blood stage Plasmodium falciparum ,using a nano luciferase reporter read-out” (2022).

In all, about 150,000 compounds went through this assay and about 540 (0.36%) showed an effect of 50% or more. For the sample, strong results were picked, then their nearest neighbours and some compounds at random.

The test system of this assay is Plasmodium falciparum. Briefly: Primary screen in NF54 nanoGlo assay, in single point, at 2uM, 72h; a lower Z score goes with more inhibition. It is filed as functional, Erythrocyte. The settings on record: timepoint 72 hour.
What is called % Inhibition is the change of the read-out against control, counted positive when it falls. `CC1(C)COc2ccc(C(=O)N3CC[C@H](O)C3(C)C)cc21`: the “% Inhibition” value was 19% and the Z score came out at -2.22.

In the case of `CN1CCN(S(=O)(=O)N2CCN(Cc3cccn3C)CC2)CC1`, the “% Inhibition” value is given as 7% and the Z score is on record as -0.7.

As to `C[C@H](Oc1ccccc1F)c1nnc2n1CCCC2`, the “% Inhibition” value worked out at -9% and the Z score is on record as 1.39.

As to `CCN1CCN(C2CCN(Cc3c[nH]c4ccccc34)CC2)CC1`, the “% Inhibition” value was determined as 5% and the Z score is on record as -0.83.

For `COC(=O)c1ccccc1NC(=O)C[C@@H]1Nc2cccc3cccc(c23)NC1=O`, the “% Inhibition” value is -5% and the Z score came out at 0.52.

In the case of `Cc1ccc(C(=O)N2CCCC[C@H]2c2nnc(-c3ccncc3)[nH]2)cn1`, the “% Inhibition” value amounted to -12% and the Z score is 2.36.

As for `CS(=O)(=O)N1C[C@H]2CC[C@@H](C1)N(C(=O)c1ccc3[nH]nnc3c1)C2`, the “% Inhibition” value was -7% and the Z score is 1.17.

Turning to `COc1ccc2cc3n(c2c1)C[C@@](C)(C(=O)NC1CCCC1)N(Cc1ccc(F)cc1)C3=O`, the “% Inhibition” value was 73% and the Z score is on record as -1.23.

As for `COc1ccc2cc1Oc1cccc(c1)CO[C@H]1CCN(C(=O)CN3CCC(O)CC3)C[C@H]1NC(=O)CC2`, the “% Inhibition” value is given as -23% and the Z score is listed as 2.88.

Regarding `Cc1ccc(NC(=O)c2c(C)nc3sc(C(=O)NCc4ccccc4)c(N)c3c2-c2cccs2)c(C)c1`, the “% Inhibition” value came out at 61% and the Z score is on record as -9.57.

With `C[C@H](Nc1nc(N2CCCCC2)nc2ccccc12)c1ccccc1`, the “% Inhibition” value amounted to 40% and the Z score is given as -5.78.

Take `Cc1nccc(-c2cc(O)cc(CC[C@H]3CCCCN3)c2)n1`: the “% Inhibition” value is -12% and the Z score is 2.52.

`Cc1cc(C)c2c(c1)N(C(=O)Cc1cnccc1C)CCO2`: the “% Inhibition” value is -7% and the Z score worked out at 0.88.

With `Cc1nn(C(C)(C)C)c2nc(C3CC3)cc(C(=O)N(C)Cc3cccc(C#N)c3)c12`, the “% Inhibition” value is -7% and the Z score was found to be 1.44.

`C=CC[C@]1(C(=O)O)CCCN(Cc2c(C)nn(CC)c2C)C1`: the “% Inhibition” value was -6% and the Z score is reported as 1.

For the compound `CCc1nc2ccccc2c(C(=O)N2CCN(c3cc(OC)ncn3)CC2)c1C`, the “% Inhibition” value was -13% and the Z score is on record as 1.69.

Turning to `O=C(Nc1cc(-c2onc3c2CCCC3)cc(C(F)(F)F)c1)c1cncc(Br)c1`, the “% Inhibition” value was 96% and the Z score is on record as -8.79.

Take `CCc1nc(O)c(C(=O)N2CCOc3cc(F)c(F)cc32)cc1C`: the “% Inhibition” value was found to be -5% and the Z score is on record as 0.67.

As to `Cc1nccn1CCNC(=O)c1cc2cccc(Cl)c2n1C`, the “% Inhibition” value is -16% and the Z score is given as 1.43.

As to `Cc1c2c(=O)n(-c3nc4ccccc4s3)n(CC(=O)Nc3ccc(F)cc3)c2cc(=O)n1CCCN1CCOCC1`, the “% Inhibition” value is given as -30% and the Z score was 3.47.

In the case of `CCCC(C)NC(=O)C(C)NC1CCN(C(C)=O)CC1CC` (stereo not given), the “% Inhibition” value was found to be -2% and the Z score is recorded as 0.22.

As for `COCCN1CCC[C@@]2(CCN(Cc3cnn(-c4ccc(Cl)cc4)c3)C2)C1`, the “% Inhibition” value was -9% and the Z score is 1.21.

In the case of `CC(C)c1cc(=O)[nH]c(-n2nc(C3CC3)cc2NC(=O)COc2ccc3ccccc3c2)n1`, the “% Inhibition” value is listed as 54% and the Z score is on record as -12.73.

With `O=C(Cc1cccs1)N1CCC2(CCC(=O)N(CCc3cccnc3)C2)CC1`, the “% Inhibition” value is recorded as 5% and the Z score worked out at -1.07.

`Cc1ccc(CC(=O)Nc2cc(C(F)(F)F)n(C)n2)cn1`: the “% Inhibition” value is listed as -6% and the Z score stood at 0.61.

As to `O=C(Nc1cnc2ccccc2c1)c1ccccc1C(=O)c1ccc(F)cc1`, the “% Inhibition” value worked out at 93% and the Z score is recorded as -10.24.

`O=C(NCc1c(F)cccc1Cl)c1cnc(-c2cccnc2)nc1`: the “% Inhibition” value is listed as -19% and the Z score is listed as 1.75.

Regarding `CCn1cc(-c2nc(-c3ccccc3)no2)c(=O)c2cc(F)c(N3CCCCC3)cc21`, the “% Inhibition” value is -9% and the Z score is 1.55.

Consider `NC(=O)CN1CCC(Nc2nc3ccccc3n2CCO)CC1`, for which the “% Inhibition” value is -7% and the Z score stood at 1.08.

`NC(=NCc1cccc2cccnc12)N1CCN(c2nccs2)CC1`: the “% Inhibition” value turned out to be 57% and the Z score was -10.38.

Regarding `COc1cc(CNC2CCCCCC2)ccc1OC[C@@H](O)CN1CCCCCC1`, the “% Inhibition” value is listed as 1% and the Z score came out at -0.22.

As for `CN1CC2(CCN(Cc3ccccc3OCCc3ccccc3)CC2)CC1=O`, the “% Inhibition” value is 0% and the Z score came to -0.02.

On to `COc1ccc(-n2ncc3c(N)c4c(nc32)CCCC4=O)cc1`, for which the “% Inhibition” value was 56% and the Z score was -1.02.

In the case of `COc1ccc(Br)c(S(=O)(=O)NCC2(C)CCC2)c1`, the “% Inhibition” value worked out at 1% and the Z score is given as -0.23.

On to `COCC(=O)Nc1cc(C)nn1-c1nc2c(c(=O)[nH]1)CCC2`, for which the “% Inhibition” value is 1% and the Z score is on record as -0.17.

For the compound `CC(C)CCn1nnnc1[C@]1(N(C)C)CCCN(C(=O)CN2CCOCC2)C1`, the “% Inhibition” value is listed as 2% and the Z score is given as -0.27.

In the case of `Cc1noc(C)c1S(=O)(=O)NC1(C(=O)Nc2ccsc2)CCCC1`, the “% Inhibition” value is recorded as -8% and the Z score is on record as 1.08.

`Cc1cc(F)cc(NC(=O)N2CCCN(C(=O)C(F)(F)F)CC2)c1`: the “% Inhibition” value is listed as -11% and the Z score is listed as 1.45.

Regarding `C[C@H](NC(=O)CNC(C)(C)C)c1ccc(F)cc1F`, the “% Inhibition” value came to -4% and the Z score was 0.48.

Consider `CCc1nn(C)cc1NC(=O)N1CCN(C(=O)c2ccc(F)cc2)CC1`, for which the “% Inhibition” value was 5% and the Z score was found to be -0.74.
